Several values for one entry are separate records, joined by “and”; a condition that tells them apart may be missing. Identical values can stand only once. Out of some 5,500 compounds screened, about 2,000 (36%) were called active. Inconclusive results (about 18%) are left out. Cut-off read from the data, not from the text of the source: active = normalized growth mostly below about 0.91 (no sharp cut-off); inconclusive = no clear call, values can overlap the other calls; inactive = mostly above about 0.92. Some of the results follow.
Assay: chemical genetic growth profiling, strain panel (AID 1159580);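 note: tested at 20 µM; growth read once vehicle control cultures reached saturation at 30 °C; 1 = growth at the plate median or of vehicle wells; lower values mean less growth of the strain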
Details: S. cerevisiae deletion strains, growth OD

Measured: normalized growth

COc1cc2c(c(OC)c1OC)-c1ccc(OC)c(=O)cc1[C@@H](NC(C)=O)CC2
inactive: locus YAL013W, strain DEP1, stronger effect = lower value 1.02 | locus YAL021C, strain ccr4, stronger effect = lower value 1.01 | locus YAL026C, strain drs2, stronger effect = lower value 1 | locus YAL030W, strain snc1, stronger effect = lower value 0.988 | locus YBL061C, strain skt5, stronger effect = lower value 1 | locus YBR009C, strain hhf1, stronger effect = lower value 0.985 | locus YBR021W, strain FUR4, stronger effect = lower value 1.04 | locus YBR023C, strain chs3, stronger effect = lower value 0.998 | locus YBR171W, strain sec66, stronger effect = lower value 1.01 | locus YBR229C, strain ROT2, stronger effect = lower value 1.02 | locus YBR231C, strain swc5, stronger effect = lower value 1.02 | locus YBR279W, strain paf1, stronger effect = lower value 1 | locus YCL011C, strain gbp2, stronger effect = lower value 1 | locus YCL016C, strain dcc1, stronger effect = lower value 0.986 | locus YCL029C, strain bik1, stronger effect = lower value 1.03 | locus YCL069W, strain vba3, stronger effect = lower value 1 | locus YCR088W, strain abp1, stronger effect = lower value 1.01 | locus YDL005C, strain med2, stronger effect = lower value 1.01 | locus YDL035C, strain GPR1, stronger effect = lower value 1.02 | locus YDL040C, strain nat1, stronger effect = lower value 1.01 | locus YDL074C, strain BRE1, stronger effect = lower value 1.04 | locus YDL101C, strain DUN1, stronger effect = lower value 1.02 | locus YDL134C, strain PPH21, stronger effect = lower value 1.02 | locus YDL185W, strain tfp1, stronger effect = lower value 1.04 | locus YDL192W, strain arf1, stronger effect = lower value 1.02 | locus YDR001C, strain nth1, stronger effect = lower value 1.02 | locus YDR069C, strain doa4, stronger effect = lower value 1.04 | locus YDR101C, strain arx1, stronger effect = lower value 1.02 | locus YDR137W, strain rgp1, stronger effect = lower value 0.988 | locus YDR159W, strain sac3, stronger effect = lower value 0.999 | locus YDR162C, strain NBP2, stronger effect = lower value 1.03 | locus YDR195W, strain ref2 0.974 | locus YDR297W, strain sur2, stronger effect = lower value 1.01 | locus YDR318W, strain mcm21, stronger effect = lower value 1.03 | locus YDR334W, strain swr1, stronger effect = lower value 1.01 | locus YDR335W, strain msn5, stronger effect = lower value 0.998 | locus YDR388W, stronger effect = lower value 1.03 | locus YDR392W, strain spt3, stronger effect = lower value 0.968 | locus YDR502C, strain sam2, stronger effect = lower value 1.02 | locus YEL003W, strain gim4, stronger effect = lower value 1 | locus YEL037C, strain rad23, stronger effect = lower value 1.01 | locus YEL061C, strain CIN8 (second series), stronger effect = lower value 0.999 | locus YEL061C, strain CIN8, stronger effect = lower value 1.01 | locus YER015W, strain faa2, stronger effect = lower value 1.01 | locus YER016W, strain bim1, stronger effect = lower value 0.963 | locus YER110C, stronger effect = lower value 1.02 | locus YER111C, strain swi4, stronger effect = lower value 1.02 | locus YER155C, strain BEM2 (second series), stronger effect = lower value 1.02 | locus YER155C, strain BEM2, stronger effect = lower value 1.01 | locus YER167W, strain BCK2, stronger effect = lower value 1.02 | locus YFR010W, strain ubp6, stronger effect = lower value 1.01 | locus YGL078C, strain dbp3, stronger effect = lower value 1.03 | locus YGL086W, strain mad1, stronger effect = lower value 1.02 | locus YGL167C, strain pmr1, stronger effect = lower value 1.02 | locus YGL173C, strain kem1, stronger effect = lower value 1.03 | locus YGL227W, strain vid30, stronger effect = lower value 1.01 | locus YGL240W, strain doc1, stronger effect = lower value 1.03 | locus YGL248W, strain PDE1, stronger effect = lower value 1.03 | locus YGL253W, strain hxk2, stronger effect = lower value 1 | locus YGR078C, strain PAC10, stronger effect = lower value 1.03 | locus YGR135W, strain pre9, stronger effect = lower value 1.03 | locus YGR229C, strain SMI1, stronger effect = lower value 1.02 | locus YGR252W, strain gcn5, stronger effect = lower value 1.07 | locus YHR013C, strain ard1, stronger effect = lower value 0.986 | locus YHR027C, strain rpn1, stronger effect = lower value 1.01 | locus YHR030C, strain SLT2, stronger effect = lower value 1.01 and 1.04 | locus YHR079C, strain IRE1 (second series), stronger effect = lower value 1.04 | locus YHR079C, strain IRE1, stronger effect = lower value 1.04 | locus YHR094C, strain hxt1, stronger effect = lower value 1.02 | locus YHR129C, strain ARP1, stronger effect = lower value 1.01 | locus YHR142W, strain chs7, stronger effect = lower value 0.996 | locus YHR200W, strain rpn10, stronger effect = lower value 1.03 | locus YIL066C, strain RNR3, stronger effect = lower value 1.02 | locus YIL073C, strain SPO22, stronger effect = lower value 1.04 | locus YIL125W, strain kgd1, stronger effect = lower value 1.03 | locus YIR030C, strain dcg1, stronger effect = lower value 1.04 | locus YJL092W, strain hpr5, stronger effect = lower value 1.01 | locus YJL095W, strain BCK1 (second series), stronger effect = lower value 1 | locus YJL095W, strain BCK1, stronger effect = lower value 1.04 and 1.02 | locus YJL115W, strain asf1, stronger effect = lower value 1.02 | locus YJL129C, strain trk1, stronger effect = lower value 1.01 | locus YJL134W, strain LCB3, stronger effect = lower value 1.02 | locus YJL154C, strain vps35, stronger effect = lower value 0.995 | locus YJL164C, strain tpk1, stronger effect = lower value 0.984 | locus YJL166W, strain qcr8, stronger effect = lower value 1.02 | locus YJL168C, strain set2, stronger effect = lower value 1.02 | locus YJL187C, strain SWE1 (second series), stronger effect = lower value 1.03 | locus YJR043C, strain POL32, stronger effect = lower value 1 | locus YJR066W, strain TOR1, stronger effect = lower value 0.988 | locus YJR075W, strain HOC1, stronger effect = lower value 1.02 | locus YKL009W, strain mrt4, stronger effect = lower value 1.01 | locus YKL068W, stronger effect = lower value 1.03 | locus YKL085W, strain MDH1 (second series), stronger effect = lower value 1.06 | locus YKL085W, strain MDH1, stronger effect = lower value 1.06 | locus YKL160W, strain elf1, stronger effect = lower value 1.02 | locus YKL190W, strain CNB1, stronger effect = lower value 1.01 | locus YKR001C, strain vps1, stronger effect = lower value 1.03 | locus YKR026C, strain gcn3, stronger effect = lower value 1.06 | locus YKR091W, strain srl3, stronger effect = lower value 0.985 | locus YLL001W, strain dnm1, stronger effect = lower value 1.01 | locus YLL026W, stronger effect = lower value 0.991 | locus YLL041C, strain sdh2, stronger effect = lower value 1.01 | locus YLR027C, strain aat2, stronger effect = lower value 1.01 | locus YLR039C, strain RIC1, stronger effect = lower value 1.05 | locus YLR058C, strain SHM2, stronger effect = lower value 1.03 | locus YLR102C, strain apc9, stronger effect = lower value 1.03 | locus YLR113W, strain HOG1, stronger effect = lower value 1.04 | locus YLR221C, strain rsa3, stronger effect = lower value 0.997 | locus YLR258W, strain gsy2, stronger effect = lower value 1.01 | locus YLR262C, strain YPT6 (second series), stronger effect = lower value 1.04 | locus YLR262C, strain YPT6, stronger effect = lower value 1.04 | locus YLR268W, strain sec22, stronger effect = lower value 1.04 | locus YLR320W, strain mms22, stronger effect = lower value 1.01 | locus YLR330W, strain CHS5, stronger effect = lower value 1.02 | locus YLR342W, strain FKS1 (second series), stronger effect = lower value 1.03 | locus YLR342W, strain FKS1, stronger effect = lower value 1.01 | locus YLR357W, strain rsc2, stronger effect = lower value 1.02 | locus YLR370C, strain arc18, stronger effect = lower value 1.01 | locus YLR371W, strain rom2, stronger effect = lower value 1.03 | locus YLR384C, strain iki3, stronger effect = lower value 1.02 | locus YLR418C, strain cdc73, stronger effect = lower value 1.06 | locus YML016C, strain PPZ1, stronger effect = lower value 1.03 | locus YML032C, strain rad52, stronger effect = lower value 1.02 | locus YML120C, strain ndi1, stronger effect = lower value 1.02 | locus YML124C, strain tub3, stronger effect = lower value 1.03 | locus YMR058W, strain fet3, stronger effect = lower value 1.01 | locus YMR078C, strain ctf18, stronger effect = lower value 1.04 | locus YMR125W, strain sto1, stronger effect = lower value 1.01 | locus YMR129W, stronger effect = lower value 1.02 | locus YMR205C, strain PFK2, stronger effect = lower value 1 | locus YMR223W, strain ubp8, stronger effect = lower value 1.04 | locus YMR231W, strain pep5, stronger effect = lower value 1.01 | locus YMR307W, strain GAS1, stronger effect = lower value 0.99 | locus YNL067W, strain RPL9B, stronger effect = lower value 1.03 | locus YNL071W, strain lat1, stronger effect = lower value 1 | locus YNL128W, strain TEP1, stronger effect = lower value 1.03 | locus YNL153C, strain GIM3, stronger effect = lower value 1.02 | locus YNL183C, strain NPR1, stronger effect = lower value 0.99 | locus YNL209W, strain ssb2, stronger effect = lower value 1 | locus YNL233W, strain BNI4, stronger effect = lower value 1.02 | locus YNL248C, strain rpa49, stronger effect = lower value 0.947 | locus YNL250W, strain rad50, stronger effect = lower value 1 | locus YNL271C, strain bni1, stronger effect = lower value 1.04 | locus YNL298W, strain CLA4, stronger effect = lower value 1.03 | locus YNL307C, strain MCK1, stronger effect = lower value 1.03 | locus YNL322C, strain KRE1 (second series), stronger effect = lower value 1.02 | locus YNR049C, strain mso1, stronger effect = lower value 1.03 | locus YNR052C, strain pop2, stronger effect = lower value 1.02 | locus YOL012C, strain htz1 0.756 | locus YOL147C, strain pex11, stronger effect = lower value 1.04 | locus YOR001W, strain rrp6, stronger effect = lower value 1.02 | locus YOR061W, strain CKA2, stronger effect = lower value 1.03 | locus YOR069W, strain VPS5, stronger effect = lower value 1.01 | locus YOR070C, strain gyp1, stronger effect = lower value 0.995 | locus YOR080W, strain dia2, stronger effect = lower value 1.02 | locus YOR083W, strain WHI5, stronger effect = lower value 1.02 | locus YOR106W, strain vam3, stronger effect = lower value 1.03 | locus YOR136W, strain idh2, stronger effect = lower value 1.02 | locus YOR144C, strain elg1, stronger effect = lower value 1.03 | locus YOR184W, strain ser1, stronger effect = lower value 1.04 | locus YOR231W, strain MKK1, stronger effect = lower value 1.03 | locus YOR265W, strain rbl2, stronger effect = lower value 1.01 | locus YOR270C, strain vph1, stronger effect = lower value 1.01 | locus YOR290C, strain snf2, stronger effect = lower value 1.01 | locus YOR316C, strain cot1, stronger effect = lower value 1.04 | locus YPL051W, strain arl3, stronger effect = lower value 1.02 | locus YPL055C, strain LGE1, stronger effect = lower value 1.04 | locus YPL078C, strain atp4, stronger effect = lower value 1.02 | locus YPL106C, strain sse1, stronger effect = lower value 0.989 | locus YPL240C, strain hsp82, stronger effect = lower value 1 | locus YPL241C, strain CIN2, stronger effect = lower value 1.01 | locus YPL256C, strain CLN2, stronger effect = lower value 1.12 | locus YPR119W, strain clb2, stronger effect = lower value 1.03 | locus YPR141C, strain kar3, stronger effect = lower value 1.05 | locus YPR163C, strain tif3, stronger effect = lower value 1.04 | locus YPR167C, strain met16, stronger effect = lower value 1.04 | strain wtn01, stronger effect = lower value 1.01

Source: PubChem BioAssay AID1159580 (chemical genetic matrix, 2015)
